Source: PubChem BioAssay (EPA / NIEHS)
Calls of active or inactive are those of the source. How the source made its calls: active means hit-call score of the fitted dose curve at least 0.9, where 1 is the maximum; inactive means score below 0.9.

Assay: ATG_FoxO_CIS: Attagene CIS-FACTORIAL HepG2 Assay for human Forkhead box O (FoxO) (AID 2282943)
Details: HepG2 Attagene cis-reporter, FoxO element, mRNA; actives raise or lower the signal
Protocol: ATG_CIS is a cell-based, multiplexed-readout assay that uses HepG2, a human liver cell line, with measurements taken at 24 hours after chemical dosing in a 24-well plate.ATG_FoxO_CIS is one of 52 assay component(s) measured or calculated from the ATG_CIS assay. It is designed to make measurements of mRNA induction, a form of inducible reporter, as detected with fluorescence intensity signals by Reverse transcription polymerase chain reaction (RT-PCR) and Capillary electrophoresis technology.Data from the assay component ATG_FoxO_CIS was analyzed into 1 assay endpoint. This assay endpoint, ATG_FoxO_CIS, was analyzed with bidirectional fitting relative to DMSO as the negative control and baseline of activity. Using a type of inducible reporter, measures of mRNA for gain or loss-of-signal activity can be used to understand the reporter gene at the transcription factor-level as they relate to the gene FOXO1 and FOXO3. Furthermore, this assay endpoint can be referred to as a primary readout, because this assay has produced multiple assay endpoints where this one serves a reporter gene function. To generalize the intended target to other relatable targets, this assay endpoint is annotated to the dna binding intended target family, where the subfamily is forkhead box protein.
Human liver HepG2 cells are transiently transfected with multiple reporter transcription units (MRTUs) in 6-well plates using FuGene 6 reagent (Roche; 3 ml FuGene/1 mg DNA). The MRTU constructs are regulated by a cis-regulating element (promoter). […] A major difference between the CIS and TRANS system is that in CIS activities of endogenous TFs are measured, whereas the TRANS assay evaluates changes in activities of exogenous, chimeric NR-Gal4 proteins. […] At the end of 24 hour incubation, total RNA was isolated using TriZol reagent (Invitrogen). The isolated RNA is then reverse-transcribed using oligo(dT) primer and Mo-MLV reverse transcriptase (Invitrogen) with DNAse I (Ambion) treatment for 30 min. The one-tenth of the produced cDNA was amplified by PCR using Taq DNA polymerase (Invitrogen) and two reporter sequence-specific primers. The PCR products were fluorescently labeled by primer extension with 6-arboxyfluorescein (6-FAM) 5'-labeled reporter sequence-specific primer (2 min at 95 C, 20 s at 68 C and 10 min at 72 C) and these products were digested with 5U of HpaI (New England Biolabs) for 2h at 37 C. The fragments were purified using Qiaquick PCR columns (Qiagen), analyzed on an ABI 3130xL genetic analyzer (Applied Biosystems) with peak positions identified by using a set of X-rhodamine (ROX)-labeled MapMarker1000 molecular weight standards (BioVentures). The raw capillary electrophoresis data was processed using Attagraph software (Attagene).

SMILES	outcome	AC50
CCC(=O)Nc1ccc(Cl)c(Cl)c1	inactive	–
C#CCC1=C(C)C(OC(=O)C2C(C=C(C)C)C2(C)C)CC1=O (stereo not given)	–	90.3 µM (active)
CC(C1CC1)C(O)(Cn1cncn1)c1ccc(Cl)cc1 (stereo not given)	inactive	–
CCC(CC)Nc1c([N+](=O)[O-])cc(C)c(C)c1[N+](=O)[O-]	inactive	–
CCOC(=O)COc1cc(-c2nn(C)c(OC(F)F)c2Cl)c(F)cc1Cl	inactive	–
CCCSP(=O)(OCC)Oc1ccc(Br)cc1Cl (stereo not given)	inactive	–
O=[N+]([O-])c1cc(C(F)(F)F)c(Cl)c([N+](=O)[O-])c1Nc1ncc(C(F)(F)F)cc1Cl	inactive	–
N#CSCSC#N	inactive	–
CCCOCC(=Nc1ccc(Cl)cc1C(F)(F)F)n1ccnc1	inactive	–
Cc1cc(C2CC2)nc(Nc2ccccc2)n1	–	50 µM (active)
O=c1ccc(=O)[nH][nH]1	inactive	–
CCOP(=S)(Oc1cnc(C(C)(C)C)nc1)OC(C)C (stereo not given)	inactive	–
COP(=O)(NC(C)=O)SC (stereo not given)	inactive	–
CSc1nc(NC(C)C)nc(NC(C)C)n1	inactive	–
CC(C)N(C(=O)SCC(Cl)=C(Cl)Cl)C(C)C	inactive	–
CCc1cccc(CC)c1N(COC)C(=O)CCl	inactive	–
CC(=NC#N)N(C)Cc1ccc(Cl)nc1	inactive	–
S=C1NCCN1	inactive	–
CCNc1nc(Cl)nc(NC(C)(C)C#N)n1	inactive	–
CCOP(=O)(SC(C)CC)N1CCSC1=O (stereo not given)	inactive	–

SMILES	outcome	AC50
Nc1c(Cl)cc([N+](=O)[O-])cc1Cl	inactive	–
CCCSP(=O)(OCC)SCCC	inactive	–
CN1COCN(Cc2cnc(Cl)s2)C1=N[N+](=O)[O-]	inactive	–
CC(C)[C@H](C(=O)O[C@H](C#N)c1cccc(Oc2ccccc2)c1)c1ccc(Cl)cc1	inactive	–
CC(C)=CC1C(C(=O)OCN2C(=O)C3=C(CCCC3)C2=O)C1(C)C (stereo not given)	inactive	–
CNC(=O)ON=C(C)SC	inactive	–
CC(Oc1cccc(Cl)c1)C(=O)O (stereo not given)	inactive	–
CSC1=N[C@@](C)(c2ccccc2)C(=O)N1Nc1ccccc1	inactive	–
CCCCOC(=O)c1ccccc1C(=O)O	inactive	–
COc1ccc(C(=CC(=O)N2CCOCC2)c2ccc(Cl)cc2)cc1OC	inactive	–
CN(C)[C@@H]1C(=O)C(C(N)=O)=C(O)[C@@]2(O)C(=O)C3=C(O)c4c(O)cccc4[C@@](C)(O)[C@H]3[C@H](O)[C@@H]12	inactive	–
CCOP(=S)(OCC)OC(Cl)C(Cl)(Cl)Cl (stereo not given)	inactive	–
CN(C)NC(=O)CCC(=O)O	inactive	–
CSc1nnc(C(C)(C)C)c(=O)n1N	inactive	–
CCOP(=S)(OCC)SCCSCC	inactive	–
CCCCSP(=O)(SCCCC)SCCCC	inactive	–
CC1=NNC(=O)N(/N=C/c2cccnc2)C1	inactive	–
CN(C)C(=O)Nc1cccc(C(F)(F)F)c1	inactive	–
CCCCOC(=O)[C@@H](C)Oc1ccc(Oc2ccc(C#N)cc2F)cc1	inactive	–
CNC(=O)ON=C(SC)C(=O)N(C)C	inactive	–
